This is an account of results in PubChem BioAssay AID463173 (ICCB-Longwood Screening Facility, Harvard Medical School, 2010).

Several values for one entry are separate records, joined by “and”; a condition that tells them apart may be missing. Equal values may be shown once. In all, about 52,000 compounds went through this assay and about 1,700 (3.3%) were called active. This is one part of a sample in which actives are shown more often than they occur. Rule as the data show it: active = survival mostly below about 52% (no sharp cut-off); inactive = mostly above about 56%. More than one record can exist for a structure, and the calls need not agree.

This assay relates to Wild type. Nature of the assay: S. aureus survival, RN4220 and DeltatarO strains – OD600, teichoic acid synthesis inhibitors, primary screen (AID 463173). To be noted: S. aureus RN4220 wild type/DeltatarO growth, OD600, 18 h, stronger effect = lower value, screened at 18.75 µg/mL (by protocol).
On to `O=c1n(Cc2ccc(F)cc2)nc2n1-c1cc(Cl)ccc1OC2`, for which the survival was 76% (inactive).

As to `CC1CCN(C(=O)Cn2c(=O)oc3cc(S(=O)(=O)N4CCCCC4)ccc32)CC1`, the survival was 83% (inactive).

Take `CCOc1ccccc1-c1nnc(SCc2ccc(Cl)cc2)o1`: the survival was -14% (active).

On to `COc1ccc(CNC(=O)CCc2c(C)nn(-c3ccc(N4CCCCC4)nn3)c2C)c(OC)c1`, for which the survival is 64% (inactive).

Turning to `COc1ccc(CNC(=O)C(C)Sc2nc(-c3ccccc3)cc(C(F)(F)F)n2)cc1` (stereo not given), the survival was 149% (inactive).

For the compound `Cc1cccc(NC(=O)c2ccc(F)c(S(=O)(=O)N3CCN(c4ccc(F)cc4)CC3)c2)c1`, the survival is -3% (active).

Consider `CCOc1ccc(NC(=O)CSc2nnc(-c3ccc(C)cc3)c(-c3ccc(C)cc3)n2)cc1`, for which the survival is 115% (inactive).

Consider `N#CC(C#N)=C(N)/C(C#N)=C\c1ccc(-c2ccccc2)o1`, for which the survival is 129% (inactive).

With `CCn1c(COc2ccccc2)nnc1SCC(=O)CC(=O)Nc1ccccc1OC`, the survival is 100% (inactive).

For the compound `CC(C)(C)c1ccc(C(=O)NCC(c2ccco2)S(=O)(=O)c2ccc(F)cc2)cc1` (stereo not given), the survival was 131% (inactive).

For the compound `CCc1ccc(C(=O)c2cn(CC(=O)Nc3cc(OC)ccc3OC)c3nc(C)ccc3c2=O)cc1`, the survival was 124% (inactive).

With `COc1ccc(CC(=O)Nc2ccc(-c3nc4ccccc4s3)c(C)c2)cc1OC`, the survival was 10% (active).

Regarding `Cc1cccc(NC(=O)c2ccc3c(c2)CCN3S(=O)(=O)c2ccccc2)c1C`, the survival is 84% (inactive).

As to `CCc1nn2c(=O)cc(COC(=O)C(CC)c3ccccc3)nc2s1` (stereo not given), the survival is 73% (inactive).

In the case of `CC(C)N(C(=O)Cn1cc(SCC(=O)Nc2ccccc2C(F)(F)F)c2ccccc21)C(C)C`, the survival was 105% (inactive).

As to `O=C(NCCSCc1c(F)cccc1Cl)C1CCN(S(=O)(=O)Cc2ccccc2)CC1`, the survival was 87% (inactive).

For the compound `CCOC(=O)C(C)Sc1nc(-c2ccccc2)ccc1C#N` (stereo not given), the survival was 107% (inactive) and 0% (active).

In the case of `COc1ccc(OC)c(CNC(=O)c2c(C)oc3ncn(C)c(=O)c23)c1`, the survival was 70% (inactive).

Regarding `CCOC(=O)c1c(C)oc2c1cc(NS(=O)(=O)c1ccc(C)cc1)c1ccccc12`, the survival is 86% (inactive).

Take `CC(=O)c1ccc(NC(=O)CC2Nc3cccc4cccc(c34)NC2=O)cc1` (stereo not given): the survival is 96% (inactive).

Consider `Cc1ccc(Cn2c(CNC(=O)Cc3cccc([N+](=O)[O-])c3)nc3cccnc32)cc1`, for which the survival is 67% (inactive).

On to `Cc1ccc(-c2c3c(=O)n(C)c(=O)n(C)c3c3n2-c2ccccc2NC3c2ccc(C)cc2O)cc1` (stereo not given), for which the survival was -8% (active).

Regarding `O=C(NCc1ccc(F)cc1Cl)c1ccc(CSCc2ccccc2Cl)o1`, the survival is 53% (inactive).

In the case of `Cc1ccccc1CNC(=O)c1ccc(Cn2c(SCc3ccccc3)nc3cccnc32)cc1`, the survival was -2% (active).

In the case of `Cc1ccc(Cl)cc1NC(c1ccc(F)cc1)c1nnc(-c2ccccc2)o1` (stereo not given), the survival is 117% (inactive).
